This is a sample that favours compounds with a hit; in the whole collection about 2.8% have one here.
PAFAH1B2 inh: PAFAH1B2 (human) inhibition; 340,000 tested, 1.2% active; P68402; recombinant PAFAH1B2, FP-rhodamine activity probe, fluorescence polarization; inhibition, % at 3.39 µM; AID 492953;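 active = inhibition above the mean of all tested compounds plus 3 SD, cut at about 24% in these data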;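 also: 0% = enzyme with DMSO and 100% = wells lacking PAFAH1B2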
Fam108B counter: Fam108B inhibition, counter-screen for RBBP9 inhibitors. inhibition, % at 9.51 µM. 300,000 tested, 0.33% active. recombinant Fam108B, FP-Rh probe fluorescence polarization. AID 1947;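 active = inhibition above the screen mean inhibition plus 3 SD, computed separately per campaign, cut at about 18% in these data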;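 also: inhibitors lower polarization as less probe binds the enzyme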
pPAFAH inh: inhibitors of human plasma PAF acetylhydrolase (pPAFAH); Q13093; recombinant pPAFAH, FP-rhodamine probe fluorescence polarization; inhibition, % at 3.39 µM; 330,000 tested, 1.5% active;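 active = inhibition above the mean inhibition across the screen plus 3 SD, cut at about 25% in these data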;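 also: inhibitors block binding of the rhodamine activity-based probe so polarization drops; 0% = enzyme with DMSO and 100% = wells lacking pPAFAH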
PAFAH1B3 inh: inhibitors of human PAFAH1B3; recombinant PAFAH1B3, FP-rhodamine probe, fluorescence polarization; Q15102; 340,000 tested, 0.28% active; inhibition, % at 3.39 µM;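 active = inhibition above the screen-wide average of all tested compounds plus 3 SD, cut at about 25% in these data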;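 also: 0% = enzyme with DMSO only and 100% = wells lacking PAFAH1B3 protein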
Target sequence (Q15102 whole entry, looked up): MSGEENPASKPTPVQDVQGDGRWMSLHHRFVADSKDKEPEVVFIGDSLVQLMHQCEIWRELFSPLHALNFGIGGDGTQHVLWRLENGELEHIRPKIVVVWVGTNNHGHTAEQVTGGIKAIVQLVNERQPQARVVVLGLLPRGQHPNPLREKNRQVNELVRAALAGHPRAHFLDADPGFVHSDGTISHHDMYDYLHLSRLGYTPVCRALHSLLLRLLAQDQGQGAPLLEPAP
PME-1 primary: blocks human protein phosphatase methylesterase 1; Q9Y570; recombinant PME-1, FP-Rh probe fluorescence polarization; inhibition, % at 5.9 µM; 320,000 tested, 0.53% active; AID 2130;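 active = inhibition above the campaign mean of all compounds plus 3 SD, cut at about 26% in these data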;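 also: competitive labeling of PME-1 active site by serine hydrolase directed probe; 0% = PME-1 with DMSO and 100% = wells lacking PME-1 enzyme; inhibitors block probe labeling so polarization falls and inhibition rises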
Target sequence (Q9Y570 whole entry, looked up): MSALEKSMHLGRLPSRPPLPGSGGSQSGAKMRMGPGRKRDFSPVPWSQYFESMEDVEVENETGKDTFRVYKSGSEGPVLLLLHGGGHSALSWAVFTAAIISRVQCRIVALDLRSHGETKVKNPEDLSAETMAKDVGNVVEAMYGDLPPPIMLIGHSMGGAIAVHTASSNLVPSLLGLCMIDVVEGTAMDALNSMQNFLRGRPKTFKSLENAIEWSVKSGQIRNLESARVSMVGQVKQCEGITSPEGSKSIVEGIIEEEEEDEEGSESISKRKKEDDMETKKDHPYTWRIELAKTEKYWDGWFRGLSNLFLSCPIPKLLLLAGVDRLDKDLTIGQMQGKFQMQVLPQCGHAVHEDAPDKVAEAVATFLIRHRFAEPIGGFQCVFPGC
PAFAH2 inh: PAFAH2 (human) inhibition. Q99487. inhibition, % at 3.39 µM. recombinant PAFAH2, FP-rhodamine activity probe, fluorescence polarization. AID 492956. 340,000 tested, 0.99% active;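 active = inhibition above the mean over all tested compounds plus 3 SD, cut at about 30% in these data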;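 also: inhibitors block probe labeling of enzyme so polarization drops; 0% = enzyme with DMSO and 100% = wells lacking PAFAH2 protein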
Fam108b confirm: confirmation of mouse Fam108b serine hydrolase inhibitors | AID 1978 | inhibition, % at 9.51 µM | shares compounds with Fam108B counter | recombinant Fam108b, FP-Rh probe fluorescence polarization | 930 tested, 44% active;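 active = inhibition above a limit from the primary screen, the mean over all compounds plus 3 SD, cut at about 19% in these data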;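 also: 0% = median of active Fam108b wells and 100% = catalytically dead S170A mutant; inhibitors free the probe so polarization falls as inhibition rises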
Fam108b ABPP HTS: mouse ABHD17B inhibition | shares compounds with Fam108B counter | AID 588649 | inhibition, % at 20 µM | 260 tested, 44% active | recombinant Fam108b, gel-based ABPP, fluorophosphonate probe; in the data active = inhibition above about 40%
pPAFAH FP conf: confirmation of human plasma PAF acetylhydrolase (pPAFAH) inhibitors | 2,300 tested, 72% active | recombinant pPAFAH, FP-Rh probe fluorescence polarization | inhibition, % at 3.39 µM | shares compounds with pPAFAH inh;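 active = mean inhibition of the triplicate above the hit cutoff set for the earlier primary screen, cut at about 25% in these data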;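 also: 0% = enzyme with DMSO and 100% = wells lacking pPAFAH enzyme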
* = called active by the depositor; x = no result given.

SMILES	PAFAH1B2 inh	Fam108B counter	pPAFAH inh	PAFAH1B3 inh	PME-1 primary	PAFAH2 inh	Fam108b confirm	pPAFAH FP conf	others
C/C(=C\C(=O)c1cccnc1)Nc1ccc(O)cc1	0	48*	38*	3	-16	-3	-3	-4
O=C(NCc1ccco1)c1sc(=S)n2c1[nH]c(=O)c1ccccc12	18	38*	47*	19	16	30	34*	61*	Fam108b ABPP HTS=15
Cc1ccc(S(=O)(=O)/N=C2/NC(=O)/C(=C/c3cc([N+](=O)[O-])ccc3O)S2)cc1	61*	18*	41*	44*	-18	48*	21*	63*
CC(=O)c1cc2c(cc1NC(=O)CN1Cc3ccccc3C1=O)OCO2	4	5	1	4	10	-4	x	x
CN(C)CCC1c2ccc(Cl)cc2CCc2cccnc21 (centres undefined) (tested in a mixture with another compound)	1	-5	5	3	0	4	x	x
O=c1cc(-c2ccc(O)c(-c3c(O)cc(O)c4c(=O)cc(-c5ccc(O)cc5)oc34)c2)oc2cc(O)cc(O)c12	36*	44*	62*	54*	5	38*	41*	71*	Fam108b ABPP HTS=75*
C=CCn1c(O)c2ccc(C(=O)N=NC(=O)COc3ccccc3F)cc2c1O	2	-1	-7	8	-5	0	x	x
COc1ccc2c(c1)cc(C(=O)N/N=C/c1c(O)c(C(=O)O)cc3ccccc13)n2C	23	43*	59*	29*	49*	39*	17	84*
CNc1ccc(Br)cc(C(=O)/C=C/c2ccc3c(c2)OCO3)c1=O	-1	18*	45*	5	3	31*	6	28*
CC(C(=O)O)N1C(=O)/C(=C/C=C/c2ccco2)SC1=S (centres undefined)	14	30*	76*	26*	-22	50*	14	46*
CC(=O)c1ccc(OCc2cc(C(=O)N(C)CCOc3ccc(C)cc3)no2)cc1	0	1	-1	-8	1	0	x	x
COC1=CC(=O)C(O)=C(CCCCCCC/C=C/CCCCCCCC2=C(O)C(=O)C=C(OC)C2=O)C1=O	94*	47*	95*	41*	22	101*	52*	95*
N=C1/C(=C/c2ccc(-c3cccc(C(=O)O)c3)o2)C(=O)N=C2SC=C(c3ccccc3)N12	26*	37*	50*	27*	-12	32*	18*	62*
Cn1c(=O)c(Nc2ccc(O)cc2)c2c3c(cccc31)C(=O)c1ccccc1-2	10	23*	41*	22	36*	15	22*	40*
CC(=O)c1ccc2c(c1)C1C=CCC1C(c1ccc(S(=O)(=O)N3CCOCC3)cc1)N2 (centres undefined)	4	6	12	4	3	-3	x	x
O=C(CNC(=O)c1cc(Cl)cc([N+](=O)[O-])c1)OCC(=O)N1CCCCC1	4	x	2	2	1	-2	x	x
O=C(C[C@@H]1C/C=C\CC[C@@H](Cc2ccc(F)cc2)C(=O)OC[C@@H]2CCCN2C1=O)N[C@H](CO)Cc1ccccc1	9	x	-4	-1	x	4	x	x
COc1cc(/C=C/C(=O)OCC(=O)Nc2ccccc2Cl)cc(OC)c1OC	6	0	-3	7	-2	10	x	x
O=S(=O)(c1cccs1)N1CN(Cc2ccco2)c2nc3ccccc3nc21	5	28*	46*	3	34*	2	9	16
O=C(O)c1ccc(N/N=C/c2ccc(-c3cc(Cl)ccc3Cl)o2)cc1	13	22*	37*	17	13	20	4	56*
O=C(NCc1ccccc1)c1ccc2c(=O)[nH]c3c(C(=O)NCC4CCCO4)sc(=S)n3c2c1 (centres undefined)	35*	34*	63*	34*	11	54*	20*	81*
COc1ccc(C(=O)N2CCN(c3ccc(C(C)=O)cc3)CC2)cc1S(=O)(=O)N1CCCC1	9	x	-2	7	x	3	x	x
Cc1cc(OCC(=O)N2CCOCC2)ccc1[N+](=O)[O-]	4	1	4	11	-1	6	x	x
CN(CC(=O)Nc1ccc(F)cc1)C(=O)COC(=O)/C=C/c1cccs1	4	1	2	-3	4	6	x	x
Cc1ccc(S(=O)(=O)NCc2ccccc2)cc1C(=O)N1CCCC(C(F)(F)F)C1 (centres undefined)	4	2	4	4	4	0	x	x
SMILES	PAFAH1B2 inh	Fam108B counter	pPAFAH inh	PAFAH1B3 inh	PME-1 primary	PAFAH2 inh	Fam108b confirm	pPAFAH FP conf	others
O=C(c1ccc(Cl)cc1)N(Cc1ccco1)C1CCS(=O)(=O)C1 (centres undefined)	4	4	1	5	2	-5	x	x
O=C(O)c1cccc(-c2ccc(/C=N/Nc3ccc([N+](=O)[O-])cc3)o2)c1	1	23*	42*	2	33*	5	20*	28*
Nc1c(C(=O)NC2CC2)sc2nc3c(c(-c4ccco4)c12)CC/C3=C/c1ccco1	28*	33*	89*	56*	10	46*	14	48*
O=C1/C(=C/C=C/c2ccco2)SC(=S)N1NS(=O)(=O)c1ccccc1	32*	53*	74*	45*	-36	67*	14	69*
COc1ccc(S(=O)(=O)N2CN3CCN(C3)C2)cc1	-2	-2	2	5	-2	7	x	x
Oc1ccc(N=Nc2ccccc2-c2nn[nH]n2)c(O)c1	16	40*	83*	40*	22	41*	41*	46*	Fam108b ABPP HTS=0
O=C(Oc1ccc2ccccc2c1)C1CCC1	17	x	x	14	x	11	x	x
Cc1cc2c(N)cccc2nn1	26*	25*	73*	33*	58*	38*	16	6
CN(c1ccccc1)S(=O)(=O)c1ccc(Cl)c(C(=O)Nc2ccccc2N2CCOCC2)c1	6	x	x	9	x	2	x	x
N#Cc1c(SCC(=O)Nc2nncs2)sc2c(O)cc(=O)[nH]c12	14	32*	49*	36*	-35	37*	6	10
O=c1c2ccccc2nc(N/N=C/c2ccc(O)cc2)n1O	0	1	5	6	-9	3	x	x
COC(=O)c1ccccc1NC1=C/C(=N\S(=O)(=O)c2ccc(C(=O)O)cc2)c2ccccc2C1=O	53*	57*	37*	71*	21	72*	72*	39*	Fam108b ABPP HTS=15
